Results filed as inconclusive are left out. The source made the active and inactive calls. Unless noted, the call rests on the fitted dose curve; in most records, active means well fitted curve in the direction sought with a large enough effect in the repeat runs; inconclusive means weak or mixed curves; inactive means no such curve, though single readings can be large; an effect the other way counts as inactive or inconclusive.
Columns and labels:
[1] = qHTS assay for small molecule agonists of the antioxidant response element (ARE) signaling pathway (AID 743202; active means well fitted activation curve with a large enough effect in the signal ratio in the repeat runs, not every such curve was filed as active; the % refers to the signal ratio)
Outline: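 HepG2 ARE-bla reporter line, 2,000 cells/well; 5 h preincubation 37 C/5% CO2; compound (DMSO) 16 h 37 C; B/G FRET substrate 2 h RT; fluorescence intensity.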

[2] = qHTS assay for small molecule agonists of the antioxidant response element (ARE) signaling pathway - cell viability counter screen (AID 743203; calls by dose curve; further: nearly all actives have a fitted effect of over 55% in size)
Outline: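 Parallel cytotoxicity read-out for the ARE-bla screen: HepG2 reporter cells, 16 hrs with compounds, then CellTiter-Glo luminescence.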

[3] = qHTS assay for small molecule activators of the heat shock response signaling pathway - cell viability counter screen (AID 743209); further: nearly all actives have a fitted effect of over 50% in size
Outline: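 To flag cytotoxic compounds, HSE-bla HeLa cells plated at 1500 cells/well were dosed for 5 h at 37 C, followed by the reporter FRET read and then CellTiter-Glo, with luminescence recorded 30 min after reagent addition.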

[4] = qHTS assay for small molecule activators of the heat shock response signaling pathway (AID 743210; active means well fitted activation curve with a large enough effect in the signal ratio in the repeat runs, with a control signal flat, not every such curve was filed as active; the % refers to the signal ratio;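 further: HeLa cells with beta-lactamase reporter driven by heat shock elements; series mostly up to about 63 µM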)
Outline: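 Beta-lactamase reporter read-out: FRET substrate fluorescence after 2.5 h at RT, following 5 h compound treatment at 37 C of HeLa cells carrying HSE-driven bla reporter; quantitative HTS format.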

[5] = qHTS assay to identify small molecule agonists of the peroxisome proliferator-activated receptor delta (PPARd) signaling pathway - cell viability counter screen (AID 743211); further: nearly all actives have a fitted effect of over 55% in size
Outline: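 Luminescent ATP viability assay (CellTiter-Glo, 30 min RT) in UAS-bla HEK293H cells carrying the PPAR delta reporter construct, 3000 cells/well, after a 17 h compound treatment at 37 C.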

[6] = biological target: Peroxisome proliferator-activated receptor delta (Homo sapiens) (UniProt Q03181); test: qHTS assay to identify small molecule agonists of the peroxisome proliferator-activated receptor delta (PPARd) signaling pathway (AID 743212; calls by dose curve)
Sequence of Peroxisome proliferator-activated receptor delta (Homo sapiens) (Q03181 whole entry, looked up): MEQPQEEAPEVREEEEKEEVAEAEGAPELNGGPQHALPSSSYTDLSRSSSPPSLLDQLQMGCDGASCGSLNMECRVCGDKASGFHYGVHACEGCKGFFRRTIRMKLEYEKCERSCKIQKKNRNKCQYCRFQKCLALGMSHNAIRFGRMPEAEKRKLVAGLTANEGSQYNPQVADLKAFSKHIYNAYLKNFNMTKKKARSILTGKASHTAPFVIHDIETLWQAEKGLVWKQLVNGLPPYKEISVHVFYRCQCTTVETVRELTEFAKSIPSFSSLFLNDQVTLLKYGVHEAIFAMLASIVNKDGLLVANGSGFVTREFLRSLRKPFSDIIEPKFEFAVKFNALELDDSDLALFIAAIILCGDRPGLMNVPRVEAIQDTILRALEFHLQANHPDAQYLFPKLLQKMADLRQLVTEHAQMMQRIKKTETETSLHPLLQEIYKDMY
Outline: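 Read-out: beta-lactamase FRET fluorescence after 2 h room-temperature incubation with LiveBLAzer B/G substrate. Cells were HEK293H carrying a UAS-bla reporter for PPARd, treated at 37 C with DMSO-dissolved compounds.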

[7] = qHTS assay to identify small molecule antagonists of the peroxisome proliferator-activated receptor delta (PPARd) signaling pathway - cell viability counter screen (AID 743213); further: nearly all actives have a fitted effect of over 50% in size
Outline: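 Agonist-stimulated (L165041, 300 nM final) HEK293H PPARd UAS-bla cells are exposed to compounds for 17 h at 37 C, and ATP-based luminescence (CellTiter-Glo) from the same wells reports cytotoxicity.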

[8] = biological target: Peroxisome proliferator-activated receptor delta (Homo sapiens) (UniProt Q03181); test: qHTS assay to identify small molecule antagonists of the peroxisome proliferator-activated receptor delta (PPARd) signaling pathway (AID 743215; active means well fitted inhibition curve with a large enough effect in the signal ratio in the repeat runs, not every such curve was filed as active; the % refers to the signal ratio; further: series mostly up to about 62 µM)
Outline: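 Screen format: qHTS, antagonist mode. HEK293H PPARd-bla cells received compound and 300 nM L165041 (final), 17 h, 37 C. Beta-lactamase detected via FRET substrate fluorescence, 2 h, room temperature.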

[9] = qHTS assay to identify small molecule agonists of the farnesoid-X-receptor (FXR) signaling pathway - cell viability counter screen (AID 743218); further: nearly all actives have a fitted effect of over 45% in size
Outline: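 Same-well cytotoxicity check on FXR-UAS-bla HEK 293T cells: 5 h attachment, 16 h compound at 37 C, CellTiter-Glo luminescence read at room temperature after 30 min.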

[10] = qHTS assay to identify small molecule antagonists of the farnesoid-X-receptor (FXR) signaling pathway - cell viability counter screen (AID 743221; active means well fitted cell-killing curve with a large enough effect in the repeat runs, not every such curve was filed as active; further: nearly all actives have a fitted effect of over 50% in size)
Outline: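 In GeneBLAzer FXR-UAS-bla HEK 293T cells stimulated with 50 uM chenodeoxycholic acid (final), compounds acted for 16 h at 37 C. Viability was assessed afterwards by CellTiter-Glo luminescence.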

[11] = biological target: Vitamin D3 receptor (Homo sapiens) (UniProt P11473); test: qHTS assay to identify small molecule agonists of the vitamin D receptor (VDR) signaling pathway (AID 743222; calls by dose curve)
Sequence of Vitamin D3 receptor (Homo sapiens) (P11473 whole entry, looked up): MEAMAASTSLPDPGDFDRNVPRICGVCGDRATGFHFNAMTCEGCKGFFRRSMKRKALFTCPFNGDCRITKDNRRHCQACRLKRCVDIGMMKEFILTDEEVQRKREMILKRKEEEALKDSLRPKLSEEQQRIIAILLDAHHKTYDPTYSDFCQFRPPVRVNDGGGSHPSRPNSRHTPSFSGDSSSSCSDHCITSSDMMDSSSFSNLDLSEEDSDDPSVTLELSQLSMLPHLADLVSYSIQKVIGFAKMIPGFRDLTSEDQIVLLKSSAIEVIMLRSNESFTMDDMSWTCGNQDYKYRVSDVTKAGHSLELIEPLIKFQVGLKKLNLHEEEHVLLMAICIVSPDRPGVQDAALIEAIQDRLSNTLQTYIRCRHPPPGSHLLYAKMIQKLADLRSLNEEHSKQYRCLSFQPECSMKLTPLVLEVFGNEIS
Outline: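 Using LiveBLAzer B/G FRET detection, agonism was scored in VDR-bla cells exposed overnight (16 h, 37C) to DMSO-dissolved compounds; substrate incubation was 2 h at room temperature.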

[12] = qHTS assay to identify small molecule that activate the aryl hydrocarbon receptor (AhR) signaling pathway - cell viability counter screen (AID 743086);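 further: HepG2 liver cells carrying the AhR DRE luciferase reporter; series mostly up to about 70 µM; nearly all actives have a fitted effect of over 45% in size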
Outline: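 HepG2-AhR-luc (HG2L7.5c1) cells, 4000/well, treated 24 h at 37 C with compound; viability measured as CellTiter-Fluor fluorescence after 30 min in the same wells as the luciferase read.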

[13] = qHTS assay to identify aromatase inhibitors - cell viability counter screen (AID 743084);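 further: cells stimulated with testosterone during compound exposure; nearly all actives have a fitted effect of over 55% in size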
[14] = biological target: Peroxisome proliferator-activated receptor gamma (Homo sapiens) (UniProt P37231); test: qHTS assay to identify small molecule agonists of the peroxisome proliferator-activated receptor gamma (PPARg) signaling pathway (AID 743094; active means well fitted activation curve with a large enough effect in the signal ratio in the repeat runs, not every such curve was filed as active; the % refers to the signal ratio)
Sequence of Peroxisome proliferator-activated receptor gamma (Homo sapiens) (P37231 whole entry, looked up): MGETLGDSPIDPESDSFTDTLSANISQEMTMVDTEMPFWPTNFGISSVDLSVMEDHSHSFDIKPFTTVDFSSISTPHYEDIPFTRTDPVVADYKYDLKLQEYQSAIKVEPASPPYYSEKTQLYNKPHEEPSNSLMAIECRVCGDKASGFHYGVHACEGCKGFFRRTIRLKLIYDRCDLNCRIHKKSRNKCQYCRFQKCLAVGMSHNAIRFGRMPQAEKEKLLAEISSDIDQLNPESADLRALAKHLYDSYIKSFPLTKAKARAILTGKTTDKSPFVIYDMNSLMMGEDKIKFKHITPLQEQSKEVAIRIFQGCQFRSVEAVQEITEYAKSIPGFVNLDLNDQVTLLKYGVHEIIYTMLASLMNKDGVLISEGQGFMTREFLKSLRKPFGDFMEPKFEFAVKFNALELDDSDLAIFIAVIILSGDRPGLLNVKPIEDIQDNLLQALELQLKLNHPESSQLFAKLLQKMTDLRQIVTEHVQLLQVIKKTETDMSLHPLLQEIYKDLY
Outline: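 Fluorescence-based beta-lactamase readout in HEK293H PPARg UAS-bla cells after 17 h compound exposure (37C) and 1 h B/G FRET substrate incubation at room temperature.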

[15] = qHTS assay to identify small molecule antagonists of the peroxisome proliferator-activated receptor gamma (PPARg) signaling pathway - cell viability counter screen (AID 743194); further: nearly all actives have a fitted effect of over 55% in size
Outline: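 Cytotoxicity counter screen in PPARg-bla HEK293H cells, same wells as reporter assay. Compounds plus 50 nM rosiglitazone (final) for 17 h at 37 C, then viability read by CellTiter-Glo luminescence.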

[16] = biological target: Bile acid receptor (Homo sapiens) (UniProt Q96RI1); test: qHTS assay to identify small molecule agonists of the farnesoid-X-receptor (FXR) signaling pathway (AID 743220; active means well fitted activation curve with a large enough effect in the signal ratio in the repeat runs, not every such curve was filed as active; the % refers to the signal ratio)
Sequence of Bile acid receptor (Homo sapiens) (Q96RI1 whole entry, looked up): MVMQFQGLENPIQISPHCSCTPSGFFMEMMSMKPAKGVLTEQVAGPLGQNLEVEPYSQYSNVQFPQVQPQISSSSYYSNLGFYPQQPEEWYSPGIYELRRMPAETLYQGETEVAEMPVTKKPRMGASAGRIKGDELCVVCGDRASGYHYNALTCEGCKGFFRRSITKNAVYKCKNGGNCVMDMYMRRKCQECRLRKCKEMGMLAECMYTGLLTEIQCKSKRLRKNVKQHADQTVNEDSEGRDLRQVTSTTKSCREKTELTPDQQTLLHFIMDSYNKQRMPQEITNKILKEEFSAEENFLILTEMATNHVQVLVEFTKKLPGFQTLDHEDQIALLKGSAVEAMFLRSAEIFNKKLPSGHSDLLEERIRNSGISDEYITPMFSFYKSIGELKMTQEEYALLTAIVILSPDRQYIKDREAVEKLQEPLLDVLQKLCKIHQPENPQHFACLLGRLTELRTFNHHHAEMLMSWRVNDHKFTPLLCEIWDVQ
Outline: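 FXR-UAS-bla HEK 293T cells carrying a UAS-driven beta-lactamase reporter were plated for 5 h at 37C/5% CO2, then exposed to DMSO-dissolved Tox21 10K compounds for 16 h at 37C. A LiveBLAzer B/G FRET substrate was loaded for 2 h at room temperature before fluorescence reading.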

[17] = biological target: Vitamin D3 receptor (Homo sapiens) (UniProt P11473); test: qHTS assay to identify small molecule antagonists of the vitamin D receptor (VDR) signaling pathway (AID 743223; active means well fitted inhibition curve with a large enough effect in the signal ratio in the repeat runs, not every such curve was filed as active; the % refers to the signal ratio)
Outline: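 Agonist 1alpha,25-dihydroxyvitamin D3 (3 nM in well) was added with each compound to VDR-bla cells preincubated 4 h. Cells stood 16 h at 37C, then FRET substrate 2 h at room temperature; fluorescence intensity recorded.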

[18] = biological target: Aryl hydrocarbon receptor (Homo sapiens) (UniProt P35869); test: qHTS assay to identify small molecule that activate the aryl hydrocarbon receptor (AhR) signaling pathway (AID 743085);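 further: HG2L7.5c1 human HepG2 liver cells with stably integrated DRE-driven firefly reporter; series mostly up to about 70 µM; nearly all actives have a fitted effect of over 15% in size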
Sequence of Aryl hydrocarbon receptor (Homo sapiens) (P35869 whole entry, looked up): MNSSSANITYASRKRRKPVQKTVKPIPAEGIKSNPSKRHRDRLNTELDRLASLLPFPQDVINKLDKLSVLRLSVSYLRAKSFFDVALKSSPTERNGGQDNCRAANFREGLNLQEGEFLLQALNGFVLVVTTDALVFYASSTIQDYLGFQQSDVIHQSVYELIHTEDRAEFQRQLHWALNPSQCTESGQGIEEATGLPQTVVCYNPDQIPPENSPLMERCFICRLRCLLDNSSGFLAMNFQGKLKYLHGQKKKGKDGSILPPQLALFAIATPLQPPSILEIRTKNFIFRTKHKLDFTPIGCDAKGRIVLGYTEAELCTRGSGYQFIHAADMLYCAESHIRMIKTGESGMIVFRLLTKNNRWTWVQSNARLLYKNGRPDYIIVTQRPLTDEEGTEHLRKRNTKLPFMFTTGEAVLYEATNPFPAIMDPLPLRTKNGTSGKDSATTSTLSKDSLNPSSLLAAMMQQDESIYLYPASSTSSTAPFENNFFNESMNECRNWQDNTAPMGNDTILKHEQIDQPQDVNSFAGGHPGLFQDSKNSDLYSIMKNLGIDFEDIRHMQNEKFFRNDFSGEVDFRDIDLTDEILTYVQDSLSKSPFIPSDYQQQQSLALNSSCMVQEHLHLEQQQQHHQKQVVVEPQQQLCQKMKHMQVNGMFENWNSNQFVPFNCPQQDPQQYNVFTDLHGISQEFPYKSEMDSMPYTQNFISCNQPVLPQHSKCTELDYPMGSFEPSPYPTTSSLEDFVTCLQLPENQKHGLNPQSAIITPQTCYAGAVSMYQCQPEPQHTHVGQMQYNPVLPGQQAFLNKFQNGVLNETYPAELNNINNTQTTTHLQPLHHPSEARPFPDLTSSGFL
Outline: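 24 h compound exposure, 37C, HepG2-derived HG2L7.5c1 cells with DRE-responsive luciferase. Readouts: fluorescence viability, then luminescence at room temperature after 30 min.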

[19] = biological target: Peroxisome proliferator-activated receptor gamma (Homo sapiens) (UniProt P37231); test: qHTS assay to identify small molecule antagonists of the peroxisome proliferator-activated receptor gamma (PPARg) signaling pathway (AID 743191; calls by dose curve; further: series mostly up to about 63 µM; nearly all actives have a fitted effect of over 30% in size)
Outline: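 GeneBLAzer PPARg UAS-bla HEK293H cells, 5 h post-plating, exposed to compounds 17 h at 37C. LiveBLAzer B/G FRET substrate added for 1 h at room temperature; beta-lactamase reporter read by fluorescence intensity.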

[20] = biological target: Bile acid receptor (Homo sapiens) (UniProt Q96RI1); test: qHTS assay to identify small molecule antagonists of the farnesoid-X-receptor (FXR) signaling pathway (AID 743217; active means well fitted inhibition curve with a large enough effect in the signal ratio in the repeat runs, not every such curve was filed as active; the % refers to the signal ratio)
Outline: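 Quantitative HTS, beta-lactamase reporter format: FXR-UAS-bla HEK 293T cells co-treated 16 h at 37 °C with compounds and 50 uM final chenodeoxycholic acid, then read by B/G FRET fluorescence.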

Measured: Potency

O=C(O)C1CCC1
inactive: [1] | [2] | [3] | [4] | [5] | [6] | [7] | [8] | [9] | [10] | [11]

CCCCCCCCCCCCCCC
inactive: [12] | [1] | [2] | [3] | [4] | [5] | [6] | [7] | [8] | [9] | [10] | [11]

COc1cc(CCC(C)=O)ccc1O
inactive: [13] | [14] | [15] | [2] | [3] | [4] | [5] | [7] | [8] | [9] | [16] | [10] | [11] | [17]

CC(C)CCCC(C)CCCC(C)CCCCC(C)CCCC(C)CCCC(C)C (centres undefined)
inactive: [13] | [15] | [1] | [2] | [3] | [4] | [5] | [6] | [7] | [8] | [9] | [10] | [11] | [17]

CCn1c(=O)c2c(nc(/C=C/c3ccc(OC)c(OC)c3)n2C)n(CC)c1=O
inactive: [15] | [1] | [2] | [3] | [4] | [5] | [6] | [7] | [9] | [16] | [10] | [11] | [17]

CC(C)CCCCCCN
inactive: [18] | [12] | [15] | [1] | [2] | [3] | [5] | [6] | [7] | [8] | [9] | [11]

COc1ccc2cc(C=O)ccc2c1
inactive: [15] | [1] | [2] | [3] | [4] | [5] | [6] | [7] | [8] | [9] | [11]

COC(=O)[C@H]1[C@H]2C[C@@H]3c4[nH]c5cc(OC)ccc5c4CCN3C[C@H]2C[C@@H](OC(=O)COc2ccc(OC)cc2)[C@@H]1OC
inactive: [13] | [15] | [1] | [2] | [5]

CNC(=O)c1c(I)c(NC(=O)CCCCC(=O)Nc2c(I)c(C(=O)O)c(I)c(C(=O)NC)c2I)c(I)c(C(=O)O)c1I
inactive: [19] | [1] | [2] | [3] | [4] | [5] | [6] | [7] | [8] | [20] | [16] | [10] | [11] | [17]

O=c1[nH]c2ccccc2c(=O)n1CCCl
inactive: [2] | [4] | [5] | [6] | [7] | [8] | [9] | [10] | [11] | [17]

CC(C)(C)C(=O)/C=C/c1ccc(Cl)cc1
inactive: [18] | [12] | [15] | [2] | [3] | [5] | [7] | [9] | [10] | [11]

Cc1c(F)cc2c(=O)c(C(=O)O)cn3c2c1CCC3C (centres undefined)
inactive: [1] | [2] | [4] | [5] | [6] | [7] | [9] | [11]

— PubChem BioAssay (Tox21)
